{
  "source": "PubChem BioAssay (EPA / NIEHS)",
  "note": "A structure can be active in one record and inactive in another. Activity calls are given as the source filed them. How the source made its calls: active means hit-call score of the fitted dose curve at least 0.9, where 1 is the maximum; inactive means score below 0.9.",
  "data": [
    {"assay": "ATG_M_61_CIS: Attagene CIS-FACTORIAL HepG2 Assay for M61 Transcription Factor (Internal Marker) (AID 2282937)", "conditions": "HepG2 Attagene CIS-FACTORIAL M61 internal marker reporter; actives raise or lower the signal", "description": "ATG_CIS is a cell-based, multiplexed-readout assay that uses HepG2, a human liver cell line, with measurements taken at 24 hours after chemical dosing in a 24-well plate.ATG_M_61_CIS is one of 52 assay component(s) measured or calculated from the ATG_CIS assay. It is designed to make measurements of mRNA induction, a form of inducible reporter, as detected with fluorescence intensity signals by Reverse transcription polymerase chain reaction (RT-PCR) and Capillary electrophoresis technology.Data from the assay component ATG_M_61_CIS was analyzed into 1 assay endpoint. This assay endpoint, ATG_M_61_CIS, was analyzed with bidirectional fitting relative to DMSO as the negative control and baseline of activity. Using a type of inducible reporter, measures of mRNA for gain or loss-of-signal activity can be used to understand the background control at the transcription factor-level as they relate to the gene . Furthermore, this assay endpoint can be referred to as a secondary readout, because this assay has produced multiple assay endpoints where this one serves a background control function. To generalize the intended target to other relatable targets, this assay endpoint is annotated to the background measurement intended target family, where the subfamily is internal marker.\nHuman liver HepG2 cells are transiently transfected with multiple reporter transcription units (MRTUs) in 6-well plates using FuGene 6 reagent (Roche; 3 ml FuGene/1 mg DNA). The MRTU constructs are regulated by a cis-regulating element (promoter). […] A major difference between the CIS and TRANS system is that in CIS activities of endogenous TFs are measured, whereas the TRANS assay evaluates changes in activities of exogenous, chimeric NR-Gal4 proteins. […] At the end of 24 hour incubation, total RNA was isolated using TriZol reagent (Invitrogen). The isolated RNA is then reverse-transcribed using oligo(dT) primer and Mo-MLV reverse transcriptase (Invitrogen) with DNAse I (Ambion) treatment for 30 min. The one-tenth of the produced cDNA was amplified by PCR using Taq DNA polymerase (Invitrogen) and two reporter sequence-specific primers. The PCR products were fluorescently labeled by primer extension with 6-arboxyfluorescein (6-FAM) 5'-labeled reporter sequence-specific primer (2 min at 95 C, 20 s at 68 C and 10 min at 72 C) and these products were digested with 5U of HpaI (New England Biolabs) for 2h at 37 C. The fragments were purified using Qiaquick PCR columns (Qiagen), analyzed on an ABI 3130xL genetic analyzer (Applied Biosystems) with peak positions identified by using a set of X-rhodamine (ROX)-labeled MapMarker1000 molecular weight standards (BioVentures). The raw capillary electrophoresis data was processed using Attagraph software (Attagene).", "values": [
      {"molecule": "C=CC#N", "outcome": "inactive"},
      {"molecule": "O=C(NCO)NCO", "outcome": "inactive"},
      {"molecule": "ClC1=C(Cl)[C@]2(Cl)[C@H]3[C@H]([C@H]4C=C[C@H]3C4)[C@@]1(Cl)C2(Cl)Cl", "outcome": "inactive"},
      {"molecule": "COC(=O)Cc1ccccc1", "outcome": "inactive"},
      {"molecule": "O=C(OC1CCCCC1)c1ccccc1C(=O)OC1CCCCC1", "outcome": "inactive"},
      {"molecule": "ClCC(Cl)CCl", "outcome": "inactive"},
      {"molecule": "COP(=S)(OC)Oc1ccc(S(=O)(=O)N(C)C)cc1", "outcome": "inactive"},
      {"molecule": "CCCCCCCCCl", "outcome": "inactive"},
      {"molecule": "N#CN=C(N)N", "outcome": "inactive"},
      {"molecule": "CC(C)(OO)c1ccccc1", "outcome": "inactive"},
      {"molecule": "CCCCCCCCC(=O)NCc1ccc(O)c(OC)c1", "outcome": "inactive"},
      {"molecule": "Cn1sc(Cl)cc1=O", "outcome": "inactive"},
      {"molecule": "O=[N+]([O-])c1ccc(O)c([N+](=O)[O-])c1", "outcome": "inactive"},
      {"molecule": "O=C(O)C(F)(F)C(F)(F)C(F)(F)C(F)(F)C(F)(F)C(F)(F)C(F)(F)C(F)(F)C(F)(F)C(F)(F)F", "AC50": "76.2 µM (active)", "outcome": "inactive"},
      {"molecule": "O=C1C(Cl)=C(Cl)C(=O)c2ccccc21", "outcome": "inactive"},
      {"molecule": "CCOP(=S)(OCC)SCSP(=S)(OCC)OCC", "outcome": "inactive"},
      {"molecule": "C1CCC(NC2CCCCC2)CC1", "outcome": "inactive"},
      {"molecule": "Nc1cccc(Cl)c1", "outcome": "inactive"},
      {"molecule": "O=P(O)(O)CN(CP(=O)(O)O)CP(=O)(O)O", "outcome": "inactive"},
      {"molecule": "Cl/C=C\\C[N+]12CN3CN(CN(C3)C1)C2", "outcome": "inactive"},
      {"molecule": "CCC(C)(C)c1ccc(O)c(C(C)(C)CC)c1", "outcome": "inactive"},
      {"molecule": "COc1ccc(OC)c(C=O)c1", "outcome": "inactive"},
      {"molecule": "CCOP(=S)(OCC)Oc1nc(Cl)c(Cl)cc1Cl", "outcome": "inactive"},
      {"molecule": "C=C(C)C#N", "outcome": "inactive"},
      {"molecule": "O=C(Cl)c1ccc(Cl)cc1", "outcome": "inactive"},
      {"molecule": "CCc1ccccc1C", "outcome": "inactive"},
      {"molecule": "CC(=O)c1cc(C(C)(C)C)cc2c1CCC2(C)C", "outcome": "inactive"},
      {"molecule": "Oc1c(I)cc(I)cc1I", "outcome": "inactive"},
      {"molecule": "CC(Br)C(=O)O", "note": "(stereo not given)", "outcome": "inactive"},
      {"molecule": "C=CC(=O)OCCCCCC(C)C", "outcome": "inactive"},
      {"molecule": "Cl/C=C/Cl", "outcome": "inactive"},
      {"molecule": "CCOC(=O)/C=C(C)/C=C/C[C@@H](C)CCCC(C)C", "outcome": "inactive"},
      {"molecule": "Clc1nc(Cl)nc(Cl)n1", "outcome": "inactive"},
      {"molecule": "CC(C)C1CCC(Cc2ccc(Cl)cc2)C1(O)Cn1cncn1", "note": "(stereo not given)", "outcome": "inactive"},
      {"molecule": "CCCCCCCCSC(=O)Oc1cc(Cl)nnc1-c1ccccc1", "outcome": "inactive"},
      {"molecule": "COS(=O)(=O)c1ccc(C)cc1", "outcome": "inactive"},
      {"molecule": "CC(=O)OC(c1ccccc1)C(Cl)(Cl)Cl", "note": "(stereo not given)", "outcome": "inactive"},
      {"molecule": "CC(C)CCCCCCOC(=O)c1ccccc1C(=O)OCCCCCCC(C)C", "outcome": "inactive"},
      {"molecule": "Nc1cccc2ccccc12", "outcome": "inactive"}
    ]}
  ]
}
